Rango complex inh: Rango-importin beta binding inhibition; Rango CFP/YFP FRET sensor + importin beta, 45 min; Potency, µM (highest dose often 92.2 µM), for inactives: top-dose inhibition of complex formation; 340,000 compounds, 0.031% hits;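 further: 0% = DMSO wells and 100% = buffer wells lacking importin beta; nearly all actives have a fitted effect of over 15% in size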
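Inhibition scored from the CFP 486 nm/YFP 530 nm FRET ratio 45 min after adding 0.125 microM importin beta to 50 nM Rango biosensor preincubated 5 min with compound (room temperature, PBS with DTT, Tween-20, BSA). No-importin wells as positive control.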
KinaseGlo FLuc: Kinase-Glo luciferase inhibition (counter-screen). 200,000 compounds, 0.28% hits. Kinase-Glo luciferase, ATP luminescence, 8 min. Q27757. Potency, µM (doses to about 38.3 µM), without a hit: at the top dose activity change, negative = inhibition, hits mostly inhibitors. AID 1379; active means well fitted curve in the direction sought with a large enough effect; inconclusive means small, poorly fitted or top-dose-only effect, or another doubt; inactive means no such curve, though single readings can be large; an effect the other way counts as inactive or inconclusive; further: on the % scale 0 is the no-effect control and ±100 the full control effect; nearly all actives have a fitted effect of over 60% in size
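Substrate mix (final 50 mM imidazole pH 7.2, 50 mM KCl, 7 mM MgCl2, 10 uM ATP, 0.01% Tween 20, 0.05% BSA) plus pin-tool compound, then Kinase-Glo detection mix; 8 min ambient, luminescence read.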
Tb PFK inh-1: T. brucei PFK enzyme inhibition. O15648. T. brucei PFK, ADP-Glo luminescence. Potency, µM (doses to about 57.5 µM), without a hit: at the highest dose activity, negative = inhibition, hits mostly inhibitors. 330,000 compounds, 0.17% hits; active means well fitted curve in the direction sought with a large enough effect; inconclusive means small, poorly fitted or top-dose-only effect, or another doubt; inactive means no such curve, though single readings can be large; an effect the other way counts as inactive or inconclusive;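 further: 0% = uninhibited 1x PFK enzyme wells and -100% = no-enzyme wells; nearly all actives have a fitted effect of over 60% in size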
Target sequence (O15648 whole entry, looked up): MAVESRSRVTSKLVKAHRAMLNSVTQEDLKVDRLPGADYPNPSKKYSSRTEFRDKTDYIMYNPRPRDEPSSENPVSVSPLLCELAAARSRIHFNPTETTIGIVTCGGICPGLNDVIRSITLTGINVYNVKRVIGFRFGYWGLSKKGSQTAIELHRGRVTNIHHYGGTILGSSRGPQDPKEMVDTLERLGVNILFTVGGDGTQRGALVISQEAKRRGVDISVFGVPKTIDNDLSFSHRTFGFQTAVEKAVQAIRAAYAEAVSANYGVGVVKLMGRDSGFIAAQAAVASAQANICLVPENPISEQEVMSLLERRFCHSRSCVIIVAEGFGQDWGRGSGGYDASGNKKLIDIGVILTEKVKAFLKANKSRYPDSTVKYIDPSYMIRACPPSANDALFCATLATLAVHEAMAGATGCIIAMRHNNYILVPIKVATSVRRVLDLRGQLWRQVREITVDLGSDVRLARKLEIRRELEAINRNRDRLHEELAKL
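1.25 nM PFK with 0.5 mM F6P and 0.1 mM ATP in 0.1 M TEA pH 8.0, 5 mM MgCl2, incubated 45 min at room temperature; ADP measured by ADP-Glo luminescence; compounds titrated up to 57 uM.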
Chronic BCR inh: blocks chronic active B-cell receptor signaling; 340,000 compounds, 0.05% hits; AID 493014; ABC-DLBCL IkBa-CBG/CBR reporter, luminescence ratio, 4 h; Potency, µM (series often up to 46.1 µM), for the others: at the highest dose activity change, negative = inhibition, most hits filed as inhibitors; active means well fitted inhibition curve with a large enough effect in the signal ratio, with a control signal flat, not every such curve was filed as active; inconclusive means small, poorly fitted or top-dose-only effect, or effect the other way, or a change in a side signal; the % refers to the signal ratio;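 further: plate controls were basal doxycycline-induced cells for no effect and cells given 10 µM MG132 for full effect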
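TMD8 ABC-DLBCL cells carrying doxycycline-inducible green luciferase fused to IkappaBalpha plus unfused red luciferase were exposed to compounds (up to 46 uM) for 4 hrs at 37C. Activity came from the overlap-corrected green/red luminescence ratio.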
LMNA splice mod: LMNA splicing modulation | HeLa LMNA splicing GFP/RFP minigene ratio, 48 h | Potency, µM (doses to about 46.1 µM), for the others: at the top dose ratio change, negative = inhibition, most hits filed as inhibitors | 200,000 compounds, 0.01% hits | AID 1487; active means well fitted inhibition curve with a large enough effect in the signal ratio, with a control signal flat, not every such curve was filed as active; inconclusive means small, poorly fitted or top-dose-only effect, or effect the other way, or a change in a side signal; the % refers to the signal ratio; further: on the % scale 0 is the no-effect control and ±100 the full control effect
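S3 HeLa cells stably expressing lamin A-EGFP splicing minigene plus DsRed2, 600 cells/well, 48 h compound exposure at 37C. Laser-scanning cytometry; analysed as GFP (500-530 nm)/RFP (575-640 nm) total intensity ratio; 0.5% DMSO vehicle.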
Rango release inh: inhibitors of RanGTP-induced Rango-importin beta complex dissociation; Biochemical FRET Rango-importin beta, RanGTP-induced dissociation; 340,000 compounds, 0.071% hits; AID 540253; O95149+P62826; Potency, µM (series often up to 46.1 µM), without a hit: at the highest dose activity change, negative = inhibition; further: % of control where 0% means no effect; nearly all actives have a fitted effect of over 45% in size
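Compounds sat 5 min at room temperature with 0.1 uM Rango biosensor plus 0.25 uM importin beta, then FRET pre-read. RanGTP-RCC1 (0.6 uM Ran, 2mM GTP, 0.2 uM RCC1) added for 45 min, and the CFP/YFP post-read measured blocked complex dissociation.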
TbPFK ATP: inhibits T. brucei PFK measured by ATP depletion. shares compounds with Tb PFK inh-1. Tb PFK enzyme, ATP depletion, Kinase-Glo Plus luminescence. Potency, µM (highest dose often 57.5 µM), for the others: top-dose inhibition. 1,100 compounds, 47% hits; further: nearly all actives have a fitted effect of over 60% in size
Tb PFK inh-2: validation of T. brucei phosphofructokinase inhibitors | purified T. brucei PFK, ADP-Glo luminescence, 45 min | shares compounds with Tb PFK inh-1 | AID 504637 | 1,100 compounds, 41% hits | Potency, µM (highest dose often 57.5 µM), without a hit: top-dose activity change, negative = inhibition, most hits filed as inhibitors; active means well fitted curve in the direction sought with a large enough effect; inconclusive means small, poorly fitted or top-dose-only effect, or another doubt; inactive means no such curve, though single readings can be large; an effect the other way counts as inactive or inconclusive;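 further: plate controls were full PFK enzyme control for no effect and no enzyme control for full effect; nearly all actives have a fitted effect of over 60% in size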
Active calls of the source: *; ? = inconclusive; . = no result shown; [ ] = remark or other dose. Shown are actives, neighbours in structure and some others; about 0.44% of the full set was active somewhere. Unless noted, the call rests on the fitted dose curve. Potency means the concentration at half of the fitted maximal effect.

SMILES	Rango complex inh	KinaseGlo FLuc	Tb PFK inh-1	Chronic BCR inh	LMNA splice mod	Rango release inh	TbPFK ATP	Tb PFK inh-2
CN1CCc2ccccc2Cc2[nH]c3ccccc3c2CC1	?	-3%	12µM*	-1%	-12%	-6%	15µM*	13µM*
N#Cc1ccc(NC(=O)CN2C(=O)NC3(CCCCCCC3)C2=O)cc1Cl	-1%	.	-6%	?	.	0%	.	.
CC(C)C1O/C(=N/C(=O)Nc2ccc(Cl)c(Cl)c2)NC1=O (centres undefined)	3%	-7%	9.5µM*	?	?	-12%	24µM*	27µM*
Cc1ccc(NC(=O)COc2ccc(Cl)cc2Cl)cc1S(=O)(=O)N1CCOCC1	?	.	?	13%	.	-8%	?	?
CCSP1(=S)N=C(N2CCOCC2)C(C#N)=C2CCCN21 (centres undefined)	1%	.	0%	-19%	4%	12%	.	.
C[N+]1(C)C2CCC1CC(OC(=O)c1c[nH]c3ccccc13)C2 (centres undefined)	-3%	-14%	-7%	1%	?	-11%	.	.
CCc1ccc(N2C(=O)NC(=O)/C(=C\c3cccn3CCOc3ccc(C(C)C)cc3)C2=O)cc1	-3%	-2%	-5%	8%	4%	-2%	.	.
c1csc(CN2CCC3(CCNCC3)CC2)n1	.	0%	.	.	.	.	.	.
C=C1C(=O)[C@@]23C[C@H]4[C@@H]5[C@@]6(C)CCC[C@@]57[C@@H]2[C@@H](O)[C@@H]1C[C@H]3[C@H]7N4C6	-2%	.	.	.	.	-8%	.	.
O=C(COc1ccc(Cl)cc1Cl)Nc1cccnc1	4%	-3%	?	?	12%[46 µM]	4%	?	?
CCOC(=O)C/C(C)=N/NC(=O)CNc1cccc(Cl)c1C	2%	2%	24µM*	-9%	3%[46 µM]	3%	16%	-4%
O=C(Nc1ccc(F)cc1)c1c(O)c2c(n(Cc3ccccc3)c1=O)CCCC2	2%	0%	2%	-2%	12%	0%	.	.
O=C1c2ccccc2C(=O)N1Cc1nc2ccccc2c(=O)n1-c1ccc(Br)cn1	2%	1%	-1%	6%	9%	7%	.	.
N#CC1=C(SCC(=O)c2ccc(Br)cc2)NC2=C(C(=O)CCC2)C1c1ccco1 (centres undefined)	?	-4%	1%	?	-1%	?	.	.
O=C(O)c1cc(-c2ccco2)nn1-c1ccc(Cl)cc1	?	-1%	?	0%	-7%[46 µM]	-12%	?	?
Clc1ccc(CNCCCSc2ncccn2)cc1Cl	3%	.	15µM*	0%	.	0%	19µM*	19µM*
O=[N+]([O-])c1ncccc1OCc1ccc(Cl)c(Cl)c1	0%	.	?	?	.	-12%	15µM*	17µM*
CCCCCn1c(=O)c(C(=O)Nc2cnccn2)c(O)c2ccccc21	-2%	-3%	0%	1%	?	-17%	.	.
CN1CCCC2(CCN(C(=O)c3ccncc3)CC2)C1	.	1%	.	.	.	.	.	.
CN(C)C(=O)Oc1c(Cl)cc(Cl)c2cccnc12	1%	-3%	-1%	-2%	.	-7%	.	.
COc1ccc(OC)c(NC(=O)c2cc(-c3cc(C)ccc3O)n[nH]2)c1	-1%	.	?	?	.	16%	-19%	?
COc1ccc(CC(=O)Nc2ccc3c(C(F)(F)F)cc(=O)oc3c2)cc1OC	0%	-1%	4%	-1%	5%	-14%	.	.
NS(=O)(=O)c1ccc(CNC(=S)Nc2ccc(Cl)c(Cl)c2)cc1	0%	.	?	-10%	.	-4%	?	?
CCOC(C(=O)OCC(O)CN(CC)CC)(c1ccccc1)c1ccccc1 (centres undefined)	2%	1%	1%	?	?	-18%	.	.
CN(C)c1ccc(NC(=O)c2ccc(Cn3cc([N+](=O)[O-])cn3)cc2)cc1	3%	-1%	24µM*	?	.	0%	12µM*	27µM*
SMILES	Rango complex inh	KinaseGlo FLuc	Tb PFK inh-1	Chronic BCR inh	LMNA splice mod	Rango release inh	TbPFK ATP	Tb PFK inh-2
CN(C)C(=Nc1ccccc1)P(=S)(N(C)C)N(C)C	-1%	.	-1%	2%	.	1%	.	.
CCN1CCc2ccccc2C1	2%	.	-3%	1%	.	-4%	.	.
COc1ccc(/C=N\NC(=O)C2COc3ccccc3O2)cc1O (centres undefined)	1%	.	13µM*	-1%	.	1%	8.5µM*	12µM*
C=CCNC(=S)Nc1ccc(OC(=O)Nc2ccc(Cl)c(Cl)c2)cc1	-1%	.	13µM*	?	.	-4%	21µM*	27µM*
OCCNC(=S)Nc1ccc(Cl)c(Cl)c1	0%	2%	?	4%	?	-8%	?	?
Cc1ccc(S(=O)(=O)N2CCCCC2)cc1NC(=O)CSc1ncnc2ccccc12	-2%	1%	0%	?	?	9%	.	.
COC(=O)c1cccc(-n2sc3ccccc3c2=O)c1	1%	.	6.7µM*	?	.	13%	?	?
O=C1NC(=Nc2ccccc2)S/C1=C\C=C\c1ccco1	?	-15%	7.6µM*	11%	-21%	?	?	?
O=C1NC(=S)S/C1=C/c1ccc(N2CCOCC2)o1	?	?	27µM*	?	?	?	12%	-14%
COC(=O)c1cccc(NC(=S)Nc2ccc(Cl)c(Cl)c2)c1	2%	.	12µM*	-3%	.	4%	27µM*	?
O=[N+]([O-])c1ccc(Cl)c([N+](=O)[O-])c1	0%	.	-19%	?	.	17%	.	.
COc1cc2c(cc1OC)CN(c1ccc([N+](=O)[O-])c(C(F)(F)F)c1)CC2	-5%	1%	?	?	?	-12%	?	?

Source: PubChem (National Center for Advancing Translational Sciences (NCATS))
